What all share (experiment): DAPPL (digital affinity profiling via proximity ligation, sequencing); 10 mM Tris-HCl pH 7.5, 50 mM NaCl, 1 mM DTT, 4% glycerol, room temperature, 30 min; GST-TFs on glutathione beads, 16-mer random dsDNA library, 0.1% formaldehyde crosslink after washing; high values mean tight binding
One assay has as its target T1, FLI1 (Homo sapiens, UniProt Q01543 1-452).
T1 sequence: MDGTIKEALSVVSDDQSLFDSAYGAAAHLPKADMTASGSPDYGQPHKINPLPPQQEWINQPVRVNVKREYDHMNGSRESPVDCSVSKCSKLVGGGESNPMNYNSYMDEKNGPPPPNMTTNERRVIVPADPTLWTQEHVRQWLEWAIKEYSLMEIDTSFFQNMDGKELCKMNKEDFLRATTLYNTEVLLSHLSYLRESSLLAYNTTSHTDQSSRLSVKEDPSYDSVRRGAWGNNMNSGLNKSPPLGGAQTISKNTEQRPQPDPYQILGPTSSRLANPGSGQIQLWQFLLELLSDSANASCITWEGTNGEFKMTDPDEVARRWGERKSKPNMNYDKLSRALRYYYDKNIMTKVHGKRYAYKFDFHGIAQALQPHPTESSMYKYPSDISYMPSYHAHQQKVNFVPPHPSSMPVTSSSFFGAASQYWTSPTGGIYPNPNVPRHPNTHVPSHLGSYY
Particulars: protein: recombinant; tags: N-terminal GST; dsDNA, one strand shown. An outline of the steps:
(§1)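 Pools were built from human transcription factors expressed in yeast as GST fusions, captured on glutathione beads and DNA-barcoded, along with a tag-only sample. Incubation with 200 nmole of a 16-mer random double-stranded DNA library lasted 30 min at room temperature in Tris/NaCl/DTT/glycerol buffer, and was followed by washing, 0.1% formaldehyde crosslinking, proximity ligation, PCR amplification and Illumina NextSeq500 sequencing. Binding signal is the quotient of each hexamer's read frequency for a factor and its frequency for the tag-only sample.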

In another assay the target is T2, ELK1 (Homo sapiens, UniProt P19419 1-428).
T2 sequence: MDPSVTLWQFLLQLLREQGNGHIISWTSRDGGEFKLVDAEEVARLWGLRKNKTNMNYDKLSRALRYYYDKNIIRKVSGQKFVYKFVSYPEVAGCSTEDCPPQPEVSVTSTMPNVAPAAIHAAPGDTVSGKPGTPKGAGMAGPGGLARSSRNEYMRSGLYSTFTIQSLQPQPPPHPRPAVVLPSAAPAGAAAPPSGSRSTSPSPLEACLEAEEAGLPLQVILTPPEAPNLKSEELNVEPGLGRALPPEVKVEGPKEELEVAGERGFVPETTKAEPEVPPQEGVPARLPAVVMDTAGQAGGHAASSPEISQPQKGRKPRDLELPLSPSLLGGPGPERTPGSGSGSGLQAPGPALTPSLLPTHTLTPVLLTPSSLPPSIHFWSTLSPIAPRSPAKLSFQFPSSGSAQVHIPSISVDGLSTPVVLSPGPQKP
The settings on record: protein: recombinant; tags: N-terminal GST; dsDNA, one strand shown. An outline of the steps:
as §1

The target in another assay is T3, GABPA (Homo sapiens, UniProt Q06546 1-454).
T3 sequence: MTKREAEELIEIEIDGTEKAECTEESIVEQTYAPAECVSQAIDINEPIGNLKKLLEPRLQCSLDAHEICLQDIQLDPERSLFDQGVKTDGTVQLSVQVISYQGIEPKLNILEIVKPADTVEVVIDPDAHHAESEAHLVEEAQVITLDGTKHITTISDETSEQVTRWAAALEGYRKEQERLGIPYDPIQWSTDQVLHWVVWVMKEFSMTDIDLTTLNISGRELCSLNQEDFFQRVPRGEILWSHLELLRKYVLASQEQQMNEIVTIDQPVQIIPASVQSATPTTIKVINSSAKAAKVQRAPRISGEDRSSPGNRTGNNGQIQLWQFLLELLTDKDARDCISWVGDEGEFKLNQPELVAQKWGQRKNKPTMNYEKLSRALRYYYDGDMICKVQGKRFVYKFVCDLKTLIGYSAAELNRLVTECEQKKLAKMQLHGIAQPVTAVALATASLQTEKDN
Particulars: protein: recombinant; tags: N-terminal GST; dsDNA, one strand shown. An outline of the steps: as §1

For another assay, the target named is T4, ERG (Homo sapiens, UniProt P11308 1-479).
T4 sequence: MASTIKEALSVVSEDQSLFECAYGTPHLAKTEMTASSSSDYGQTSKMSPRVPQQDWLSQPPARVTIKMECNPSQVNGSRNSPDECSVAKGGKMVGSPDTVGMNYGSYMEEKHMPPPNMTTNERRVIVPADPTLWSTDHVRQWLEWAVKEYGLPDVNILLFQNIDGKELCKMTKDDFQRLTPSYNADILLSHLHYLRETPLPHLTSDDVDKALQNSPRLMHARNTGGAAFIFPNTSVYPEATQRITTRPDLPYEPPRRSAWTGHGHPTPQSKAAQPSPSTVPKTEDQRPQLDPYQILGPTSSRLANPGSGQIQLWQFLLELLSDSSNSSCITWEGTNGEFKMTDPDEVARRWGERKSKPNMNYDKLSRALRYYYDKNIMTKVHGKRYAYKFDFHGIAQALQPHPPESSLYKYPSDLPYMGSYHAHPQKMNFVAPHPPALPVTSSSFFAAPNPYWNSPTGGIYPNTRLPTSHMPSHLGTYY
The settings on record: protein: recombinant; tags: N-terminal GST; dsDNA, one strand shown. An outline of the steps: as §1

Another assay has as its target ELF1 (Homo sapiens, UniProt P32519 1-619). Particulars: protein: recombinant; tags: N-terminal GST; dsDNA, one strand shown. An outline of the steps: as §1
The target of the next assay is T5, EHF (Homo sapiens, UniProt Q9NZC4 1-300).
T5 sequence: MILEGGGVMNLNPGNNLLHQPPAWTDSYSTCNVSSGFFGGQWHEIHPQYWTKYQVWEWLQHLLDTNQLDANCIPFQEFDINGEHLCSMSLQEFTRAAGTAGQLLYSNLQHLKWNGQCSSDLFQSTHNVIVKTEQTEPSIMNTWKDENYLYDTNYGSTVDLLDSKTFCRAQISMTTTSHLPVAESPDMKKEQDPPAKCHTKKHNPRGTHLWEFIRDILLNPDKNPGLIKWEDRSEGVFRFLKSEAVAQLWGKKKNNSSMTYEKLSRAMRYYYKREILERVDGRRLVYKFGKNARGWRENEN
The settings on record: protein: recombinant; tags: N-terminal GST; dsDNA, one strand shown. An outline of the steps: as §1

The target of another assay is SPI1 (Homo sapiens, UniProt P17947 1-270). Particulars: protein: recombinant; tags: N-terminal GST; dsDNA, one strand shown. In a few lines:
as §1

Another assay concerns the target SPIB (Homo sapiens, UniProt Q01892 1-262). Particulars: protein: recombinant; tags: N-terminal GST; dsDNA, one strand shown. In a few lines:
as §1

For another assay, the target named is T6, ELK3 (Homo sapiens, UniProt P41970 1-407).
T6 sequence: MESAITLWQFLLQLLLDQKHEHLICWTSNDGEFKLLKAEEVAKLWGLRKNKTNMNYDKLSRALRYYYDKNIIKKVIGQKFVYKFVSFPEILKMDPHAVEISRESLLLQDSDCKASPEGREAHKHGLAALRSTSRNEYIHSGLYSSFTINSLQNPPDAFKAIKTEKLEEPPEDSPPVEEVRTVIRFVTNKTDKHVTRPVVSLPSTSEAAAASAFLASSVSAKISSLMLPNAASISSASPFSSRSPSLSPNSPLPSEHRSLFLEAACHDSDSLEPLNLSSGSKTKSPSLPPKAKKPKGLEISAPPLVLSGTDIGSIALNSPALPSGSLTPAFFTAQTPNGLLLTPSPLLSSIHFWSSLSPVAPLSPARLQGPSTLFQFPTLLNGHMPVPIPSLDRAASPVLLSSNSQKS
The settings on record: protein: recombinant; tags: N-terminal GST; dsDNA, one strand shown. In a few lines:
as §1

Another assay has as its target T7, FEV (Homo sapiens, UniProt Q99581 1-238).
T7 sequence: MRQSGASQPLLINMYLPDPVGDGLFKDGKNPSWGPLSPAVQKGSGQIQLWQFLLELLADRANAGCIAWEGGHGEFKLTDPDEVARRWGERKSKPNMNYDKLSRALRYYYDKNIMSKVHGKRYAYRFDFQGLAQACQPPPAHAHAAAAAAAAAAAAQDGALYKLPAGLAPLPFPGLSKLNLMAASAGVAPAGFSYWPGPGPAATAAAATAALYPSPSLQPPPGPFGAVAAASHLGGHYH
Particulars: protein: recombinant; tags: N-terminal GST; dsDNA, one strand shown. An outline of the steps:
as §1

The next assay deals with ETV5 (Homo sapiens, UniProt P41161 1-510). The settings on record: protein: recombinant; tags: N-terminal GST; dsDNA, one strand shown. In a few lines: as §1
The target of the next assay is HSF1 (Homo sapiens, UniProt Q00613 1-529). Particulars: protein: recombinant; tags: N-terminal GST; chain copies: 3; dsDNA, one strand shown. In a few lines:
as §1

A further assay concerns the target T8, SPIC (Homo sapiens, UniProt Q8N5J4 1-248).
T8 sequence: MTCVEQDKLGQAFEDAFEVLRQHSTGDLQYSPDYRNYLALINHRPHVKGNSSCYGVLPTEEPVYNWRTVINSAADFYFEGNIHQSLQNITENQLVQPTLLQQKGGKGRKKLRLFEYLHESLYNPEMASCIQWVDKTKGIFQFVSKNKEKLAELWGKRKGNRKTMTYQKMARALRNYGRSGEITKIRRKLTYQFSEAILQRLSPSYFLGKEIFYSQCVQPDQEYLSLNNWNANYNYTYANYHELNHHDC
Particulars: protein: recombinant; tags: N-terminal GST; dsDNA, one strand shown. In a few lines:
as §1

The target of another assay is ELF4 (Homo sapiens, UniProt Q99607 1-663). The settings on record: protein: recombinant; tags: N-terminal GST; dsDNA, one strand shown. An outline of the steps: as §1
Another assay addresses T9, ELK4 (Homo sapiens, UniProt P28324-2 1-405).
T9 sequence: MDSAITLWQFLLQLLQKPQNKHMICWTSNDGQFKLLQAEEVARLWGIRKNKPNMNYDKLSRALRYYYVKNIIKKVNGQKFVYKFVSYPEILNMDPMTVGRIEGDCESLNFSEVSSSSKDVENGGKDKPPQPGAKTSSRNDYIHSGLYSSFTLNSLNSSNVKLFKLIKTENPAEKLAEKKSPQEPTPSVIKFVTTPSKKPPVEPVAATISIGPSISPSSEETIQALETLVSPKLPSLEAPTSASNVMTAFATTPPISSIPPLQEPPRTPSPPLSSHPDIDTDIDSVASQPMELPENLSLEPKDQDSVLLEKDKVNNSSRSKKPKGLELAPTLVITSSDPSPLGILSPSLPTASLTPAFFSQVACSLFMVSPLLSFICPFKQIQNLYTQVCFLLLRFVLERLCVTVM
Particulars: protein: recombinant; tags: N-terminal GST; dsDNA, one strand shown. In a few lines: as §1

The next assay addresses T10, ETV2 (Homo sapiens, UniProt O00321 1-342).
T10 sequence: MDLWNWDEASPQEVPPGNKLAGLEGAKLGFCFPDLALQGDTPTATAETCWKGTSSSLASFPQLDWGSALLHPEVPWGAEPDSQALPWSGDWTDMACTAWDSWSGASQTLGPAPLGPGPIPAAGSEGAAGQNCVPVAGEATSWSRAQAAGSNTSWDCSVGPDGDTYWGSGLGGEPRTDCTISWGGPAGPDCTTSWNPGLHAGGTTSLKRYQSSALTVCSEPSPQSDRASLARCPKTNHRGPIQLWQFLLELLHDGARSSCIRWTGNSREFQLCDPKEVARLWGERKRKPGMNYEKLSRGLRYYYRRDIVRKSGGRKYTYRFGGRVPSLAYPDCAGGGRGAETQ
Particulars: protein: recombinant; tags: N-terminal GST; dsDNA, one strand shown. In a few lines: as §1

The target of the next assay is T11, ELF3 (Homo sapiens, UniProt P78545 1-371).
T11 sequence: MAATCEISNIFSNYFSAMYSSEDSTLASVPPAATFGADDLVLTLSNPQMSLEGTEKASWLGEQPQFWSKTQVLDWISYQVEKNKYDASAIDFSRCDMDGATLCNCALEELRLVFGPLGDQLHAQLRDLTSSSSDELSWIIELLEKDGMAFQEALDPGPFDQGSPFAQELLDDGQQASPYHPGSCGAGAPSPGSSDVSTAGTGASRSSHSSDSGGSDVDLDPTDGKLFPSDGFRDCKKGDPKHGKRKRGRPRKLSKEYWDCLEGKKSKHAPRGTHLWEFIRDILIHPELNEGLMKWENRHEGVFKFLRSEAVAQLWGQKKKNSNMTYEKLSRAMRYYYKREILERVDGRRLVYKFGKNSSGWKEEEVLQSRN
Particulars: protein: recombinant; tags: N-terminal GST; dsDNA, one strand shown. An outline of the steps: as §1

For the next assay, the target named is CRX (Homo sapiens, UniProt O43186 1-299). The settings on record: protein: recombinant; tags: N-terminal GST; dsDNA, one strand shown. In a few lines: as §1
The target of another assay is ETV1 (Homo sapiens, UniProt P50549 1-477). The settings on record: protein: recombinant; tags: N-terminal GST; dsDNA, one strand shown. In a few lines:
as §1

Chain of ELF4 (Q99607 whole entry): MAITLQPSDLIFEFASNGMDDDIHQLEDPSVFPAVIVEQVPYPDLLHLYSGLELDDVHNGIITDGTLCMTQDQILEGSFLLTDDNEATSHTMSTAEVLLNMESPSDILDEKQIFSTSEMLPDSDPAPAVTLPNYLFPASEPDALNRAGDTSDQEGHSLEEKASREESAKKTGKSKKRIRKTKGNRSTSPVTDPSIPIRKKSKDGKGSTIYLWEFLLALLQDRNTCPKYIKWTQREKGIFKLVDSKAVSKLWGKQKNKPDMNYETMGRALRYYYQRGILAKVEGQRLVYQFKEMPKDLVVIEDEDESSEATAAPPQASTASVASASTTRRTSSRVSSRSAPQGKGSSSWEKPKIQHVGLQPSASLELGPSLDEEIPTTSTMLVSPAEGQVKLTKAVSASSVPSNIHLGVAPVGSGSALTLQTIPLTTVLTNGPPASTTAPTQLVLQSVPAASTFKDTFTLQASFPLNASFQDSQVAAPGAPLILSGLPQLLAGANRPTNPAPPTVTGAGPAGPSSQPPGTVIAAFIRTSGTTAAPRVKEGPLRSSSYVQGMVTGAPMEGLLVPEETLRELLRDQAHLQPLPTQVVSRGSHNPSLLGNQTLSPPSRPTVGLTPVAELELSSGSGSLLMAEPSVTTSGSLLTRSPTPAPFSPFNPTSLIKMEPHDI
Chain of SPIB (Q01892 whole entry): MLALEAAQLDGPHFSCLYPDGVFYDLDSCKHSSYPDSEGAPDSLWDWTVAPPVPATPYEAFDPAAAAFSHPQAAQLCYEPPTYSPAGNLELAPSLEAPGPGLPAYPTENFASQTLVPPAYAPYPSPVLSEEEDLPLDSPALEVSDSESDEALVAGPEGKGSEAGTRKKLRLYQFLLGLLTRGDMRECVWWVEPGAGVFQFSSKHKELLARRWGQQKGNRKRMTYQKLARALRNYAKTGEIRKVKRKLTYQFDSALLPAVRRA
Chain of ELF1 (P32519 whole entry): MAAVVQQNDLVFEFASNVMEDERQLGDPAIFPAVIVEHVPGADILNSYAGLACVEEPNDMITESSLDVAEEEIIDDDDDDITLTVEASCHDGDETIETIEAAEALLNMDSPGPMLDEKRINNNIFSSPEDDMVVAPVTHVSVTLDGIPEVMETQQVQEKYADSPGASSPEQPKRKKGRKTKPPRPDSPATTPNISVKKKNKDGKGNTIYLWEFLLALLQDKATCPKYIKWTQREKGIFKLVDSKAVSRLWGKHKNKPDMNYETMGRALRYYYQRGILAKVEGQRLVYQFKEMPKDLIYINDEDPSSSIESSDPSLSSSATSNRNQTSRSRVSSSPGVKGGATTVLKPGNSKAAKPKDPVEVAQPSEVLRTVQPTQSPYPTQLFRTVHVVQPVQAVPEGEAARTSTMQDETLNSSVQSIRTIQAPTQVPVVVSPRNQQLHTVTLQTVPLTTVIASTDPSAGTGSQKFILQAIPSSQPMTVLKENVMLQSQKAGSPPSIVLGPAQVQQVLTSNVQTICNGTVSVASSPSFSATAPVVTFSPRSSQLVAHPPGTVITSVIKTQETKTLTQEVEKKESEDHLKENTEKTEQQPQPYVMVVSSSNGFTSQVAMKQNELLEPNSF
Chain of ETV5 (P41161 whole entry): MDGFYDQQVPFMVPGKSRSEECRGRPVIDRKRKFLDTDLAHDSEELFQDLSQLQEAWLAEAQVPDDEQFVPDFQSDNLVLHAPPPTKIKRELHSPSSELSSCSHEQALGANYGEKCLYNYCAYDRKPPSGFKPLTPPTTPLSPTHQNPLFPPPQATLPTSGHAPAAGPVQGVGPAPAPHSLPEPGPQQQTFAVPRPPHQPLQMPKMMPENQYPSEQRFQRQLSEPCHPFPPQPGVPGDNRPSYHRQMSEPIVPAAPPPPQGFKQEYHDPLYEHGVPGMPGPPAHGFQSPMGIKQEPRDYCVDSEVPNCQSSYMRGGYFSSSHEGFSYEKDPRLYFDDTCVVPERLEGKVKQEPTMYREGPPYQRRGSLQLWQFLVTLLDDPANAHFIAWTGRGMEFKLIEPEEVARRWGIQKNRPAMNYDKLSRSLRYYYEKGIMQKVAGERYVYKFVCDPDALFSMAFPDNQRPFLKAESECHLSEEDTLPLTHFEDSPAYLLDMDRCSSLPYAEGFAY
Chain of CRX (O43186 whole entry): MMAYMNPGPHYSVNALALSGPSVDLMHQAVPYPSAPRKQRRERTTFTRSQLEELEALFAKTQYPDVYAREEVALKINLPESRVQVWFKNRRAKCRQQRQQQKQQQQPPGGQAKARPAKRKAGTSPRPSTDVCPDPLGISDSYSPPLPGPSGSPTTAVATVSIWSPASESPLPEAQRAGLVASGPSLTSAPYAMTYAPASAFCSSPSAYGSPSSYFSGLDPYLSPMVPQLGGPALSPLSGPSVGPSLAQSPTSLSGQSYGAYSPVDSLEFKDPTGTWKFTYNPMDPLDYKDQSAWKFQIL
Chain of HSF1 (Q00613 whole entry): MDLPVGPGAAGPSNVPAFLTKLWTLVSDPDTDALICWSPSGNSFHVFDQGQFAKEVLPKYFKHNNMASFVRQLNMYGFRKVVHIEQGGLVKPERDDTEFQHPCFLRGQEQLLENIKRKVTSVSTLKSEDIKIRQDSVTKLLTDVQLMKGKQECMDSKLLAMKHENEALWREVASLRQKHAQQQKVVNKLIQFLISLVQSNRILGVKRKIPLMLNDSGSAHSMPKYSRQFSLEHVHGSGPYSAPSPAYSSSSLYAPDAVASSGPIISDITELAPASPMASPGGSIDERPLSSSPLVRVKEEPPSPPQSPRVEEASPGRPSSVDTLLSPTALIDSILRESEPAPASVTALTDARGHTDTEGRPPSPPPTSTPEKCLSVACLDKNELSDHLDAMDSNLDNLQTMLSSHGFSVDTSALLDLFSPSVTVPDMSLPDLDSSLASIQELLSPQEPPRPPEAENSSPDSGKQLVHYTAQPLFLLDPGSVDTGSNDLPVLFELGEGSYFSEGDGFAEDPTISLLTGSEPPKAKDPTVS
Chain of ETV1 (P50549 whole entry): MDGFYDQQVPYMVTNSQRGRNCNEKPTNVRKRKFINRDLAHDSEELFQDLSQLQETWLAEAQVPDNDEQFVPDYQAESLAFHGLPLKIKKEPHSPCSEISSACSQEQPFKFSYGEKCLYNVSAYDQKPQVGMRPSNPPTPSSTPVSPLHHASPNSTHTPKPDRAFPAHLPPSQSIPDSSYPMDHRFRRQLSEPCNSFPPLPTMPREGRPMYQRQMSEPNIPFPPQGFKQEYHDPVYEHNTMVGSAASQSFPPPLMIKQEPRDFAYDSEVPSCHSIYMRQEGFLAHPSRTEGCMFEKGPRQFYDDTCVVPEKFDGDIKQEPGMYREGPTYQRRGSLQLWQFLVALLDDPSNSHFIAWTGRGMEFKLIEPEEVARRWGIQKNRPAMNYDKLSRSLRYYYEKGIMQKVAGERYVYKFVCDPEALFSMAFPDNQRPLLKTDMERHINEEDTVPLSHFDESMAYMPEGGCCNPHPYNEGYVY

Consider CCGCTA, for which the binding signal with FLI1 is 1.45 fold enrichment (6-mer frequency, TF over GST control); in the assay with ELK1 it was 1.37 fold enrichment (6-mer frequency, TF over GST control); in the assay with GABPA, 1.2 fold enrichment (6-mer frequency, TF over GST control); in the assay with ERG, 1.37 fold enrichment (6-mer frequency, TF over GST control); in the assay with ELF1 it was 1.27 fold enrichment (6-mer frequency, TF over GST control); with EHF, 1.41 fold enrichment (6-mer frequency, TF over GST control). Also, the binding signal is 1.51 fold enrichment (6-mer frequency, TF over GST control) in the assay with SPI1; 1.46 fold enrichment (6-mer frequency, TF over GST control) in the assay with SPIB; 1.37 fold enrichment (6-mer frequency, TF over GST control) with ELK3; 1.33 fold enrichment (6-mer frequency, TF over GST control) with FEV; 1.23 fold enrichment (6-mer frequency, TF over GST control) in the assay with ETV5; 1.17 fold enrichment (6-mer frequency, TF over GST control) with HSF1. For the same sequence, the binding signal is 1.44 fold enrichment (6-mer frequency, TF over GST control) in the assay with SPIC; 1.33 fold enrichment (6-mer frequency, TF over GST control) in the assay with ELF4; 1.3 fold enrichment (6-mer frequency, TF over GST control) in the assay with ELK4; 1.37 fold enrichment (6-mer frequency, TF over GST control) with ETV2; 1.38 fold enrichment (6-mer frequency, TF over GST control) with ELF3; 1.28 fold enrichment (6-mer frequency, TF over GST control) with CRX. Moreover, the binding signal with ETV1 was 1.36 fold enrichment (6-mer frequency, TF over GST control).

The record behind these values is paper PMC7862700, “An all-to-all approach to the identification of sequence-specific readers for epigenetic DNA modifications on cytosine”.
